Measured potencies and affinities stand elsewhere. Calls of active or inactive are those of the source.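 How the source made its calls: active means signal-lowering compounds whose fitted half-maximal concentration is at or below twice the top tested dose in every run; inconclusive means runs disagree, flat 30 to 70% inhibition, or poor curve fit; inactive means the rest.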
Biological target: Protein S100-A4 (Homo sapiens) (UniProt P26447)
Experiment: human S100A4 peptide interaction inhibition curves – biochemical, fluorescence polarization, cherry-picked hits, dose response (AID 687001)
Settings: FP, S100A4/TAMRA-myosin IIA peptide binding; series mostly up to 11 µM

Chain of Protein S100-A4 (Homo sapiens) (P26447 whole entry, looked up): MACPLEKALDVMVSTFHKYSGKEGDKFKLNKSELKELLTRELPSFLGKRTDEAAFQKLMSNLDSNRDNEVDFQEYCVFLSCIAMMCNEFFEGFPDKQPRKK

outcome, inactive:
CCCCCCCCNC(CO)(CO)CO
COc1ccc(NC(=O)CN(C)C(=O)C2CC(=O)N(c3ccc4c(c3)OCCO4)C2)cc1 (stereo not drawn)
O=C(/C=C(\Nc1ccc(Cl)c(C(F)(F)F)c1)c1ccccc1)c1ccccc1

From PubChem BioAssay AID687001 (Broad Institute, 2013)
